# From PubChem BioAssay AID623923 (Vanderbilt Specialized Chemistry Center, 2012)
# Active and inactive are the calls of the source. How the calls were made is not given here.
# Assay: PubChem AID 623923
# Conditions: Ricerca radioligand binding panel, % inhibition, at 10 µM, stronger effect = higher value
smiles,measurement,setting,value
COc1ccc(C)c2sc(NC(=O)c3ccncc3)nc12,inhibition,5-HT2B binding,70%
same,inhibition,DAT transporter binding,13%
same,inhibition,GABA-A muscimol site binding,47%
same,inhibition,NET transporter binding,18%
same,inhibition,PAF receptor binding,34%
same,inhibition,adenosine A2A binding,100%
same,inhibition,adenosine A3 binding,99%
same,"inhibition of radioligand binding, adenosine A1",,91% (active)
same,inhibition,hERG binding,13%
same,inhibition,muscarinic M1 binding,-3%
same,inhibition,muscarinic M2 binding,-2%
same,inhibition,muscarinic M3 binding,3%
same,inhibition,sigma 1 binding,39%
